{
  "source": "PubChem BioAssay AID651899",
  "about": "(Broad Institute, 2012)",
  "note": "Measured potencies and affinities stand elsewhere. The source made the active and inactive calls. The rule behind the calls is not given here.",
  "data": [
    {"experiment": "HEK293 cell viability loss – plate reader, cherry-pick, cytotoxicity control, dose response (AID 651899);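 note: cells exposed to compound for 48 hours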", "settings": "series mostly up to 26 µM; activity change, negative = cytotoxicity: at the top concentration", "values": [
      {"smiles": "O=C(Nc1cccnc1)c1ccc(N2CCOCC2)c([N+](=O)[O-])c1", "activity change, negative = cytotoxicity": "25.2% (inactive)"},
      {"smiles": "COc1ccc(Cc2c(-c3ccc(OC)c(OC)c3)nc3ccc(C)cn23)c(C)c1", "activity change, negative = cytotoxicity": "2.2% (inactive)"},
      {"smiles": "O=C(c1ccc(Br)s1)N1CCN(Cc2ccc3c(c2)OCO3)CC1", "activity change, negative = cytotoxicity": "-14.7% (inactive)"},
      {"smiles": "CCn1c(=O)c(=O)n(CC)c2cc(S(=O)(=O)Nc3cc(C)ccc3C)ccc21", "activity change, negative = cytotoxicity": "-3.21% (inactive)"},
      {"smiles": "O=C(C[n+]1cc(-c2ccc(Cl)cc2)n2c1CCC2)N1c2ccccc2Sc2ccccc21", "activity change, negative = cytotoxicity": "-9.9% (inactive)"},
      {"smiles": "CN1c2ccc(-c3cccc(F)c3)cc2[C@H]2[C@H](CCN2C(=O)C2CCOCC2)[C@H]1CO", "activity change, negative = cytotoxicity": "20.7% (inactive)"},
      {"smiles": "Cc1nc(-c2cccnc2)sc1C(=O)Nc1cccc(C(F)(F)F)c1", "activity change, negative = cytotoxicity": "-8.29% (inactive)"},
      {"smiles": "COc1cc2c(cc1NC(=O)c1cccnc1)CCCC2", "activity change, negative = cytotoxicity": "-10.4% (inactive)"},
      {"smiles": "O=C(Nc1cccnc1)c1ccc(N2CCCC2)c([N+](=O)[O-])c1", "activity change, negative = cytotoxicity": "23.8% [at 12 µM] (inactive)"},
      {"smiles": "COc1ccc(C(=O)Nc2cccnc2)cc1OC", "activity change, negative = cytotoxicity": "-16.8% (inactive)"},
      {"smiles": "CCCN1CCN(C(=O)C2CCN(c3nnc(C)c4c(C)n(-c5ccc(C)cc5)nc34)CC2)CC1", "activity change, negative = cytotoxicity": "-11.5% (inactive)"},
      {"smiles": "CC(Oc1ccc2c(-c3ccccc3)cc(=O)oc2c1)C(=O)NCc1ccccn1", "note": "(stereo unspecified)", "activity change, negative = cytotoxicity": "-28.5% (inactive)"},
      {"smiles": "O=C(c1ccncc1)N1CC[C@H]2[C@H](CO)Nc3ccc(Br)cc3[C@H]21", "activity change, negative = cytotoxicity": "19.6% [at 23.5 µM] (inactive)"},
      {"smiles": "Cc1c(OC(C)C(=O)NCc2ccccn2)ccc2c3c(c(=O)oc12)CCC3", "note": "(stereo unspecified)", "activity change, negative = cytotoxicity": "-25.5% (inactive)"},
      {"smiles": "Cn1nnc2cc(C(=O)Nc3cccnc3)ccc21", "activity change, negative = cytotoxicity": "-8.5% (inactive)"},
      {"smiles": "COc1cc2cnc(-c3cccnc3)cc2cc1OC", "activity change, negative = cytotoxicity": "11.7% (inactive)"},
      {"smiles": "O=C(c1ccncc1)N1CC[C@@H]2[C@H](CO)Nc3ccc(Br)cc3[C@@H]21", "activity change, negative = cytotoxicity": "-1.15% (inactive)"},
      {"smiles": "O=C(Nc1cccnc1)c1ccc(Cl)c(Cl)c1", "activity change, negative = cytotoxicity": "8.49% (inactive)"},
      {"smiles": "Cc1ccc(Cc2c(C)nc3nc(SCC(=O)NCc4ccco4)nn3c2C)cc1", "activity change, negative = cytotoxicity": "-23.5% (inactive)"},
      {"smiles": "Cc1ccc(S(=O)(=O)N(C)C)cc1NC(=O)CSc1nncs1", "activity change, negative = cytotoxicity": "27.5% (inactive)"},
      {"smiles": "O=C(C[C@H]1C[C@@H]2c3cc(NC(=O)c4cccnc4)ccc3O[C@@H]2[C@@H](CO)O1)NCC(F)(F)F", "activity change, negative = cytotoxicity": "5.96% (inactive)"},
      {"smiles": "Cc1cc2c(c(=O)n1Cc1cccnc1)C(c1cccs1)C(C#N)=C(N)O2", "note": "(stereo unspecified)", "activity change, negative = cytotoxicity": "-4.37% (inactive)"},
      {"smiles": "CCc1nn(CCCC(=O)N(C)Cc2ccccc2)c(=O)c2cc3occc3n12", "activity change, negative = cytotoxicity": "-13.7% (inactive)"},
      {"smiles": "Cc1nn(CCC(=O)O)c2nc(-c3cccnc3)cc(C(F)(F)F)c12", "activity change, negative = cytotoxicity": "-7.73% (inactive)"},
      {"smiles": "Cc1ccc(-c2nnc(N3CCN(C(=O)CSc4ncn[nH]4)CC3)c3ccccc23)cc1", "activity change, negative = cytotoxicity": "-24.2% (inactive)"},
      {"smiles": "O=C(CSc1nc2c(c(=O)n1-c1ccc(Cl)cc1)SCC2)N1CCOCC1", "activity change, negative = cytotoxicity": "-6.89% (inactive)"},
      {"smiles": "Nn1c(SCc2nc3ccccc3[nH]2)nnc1-c1cccnc1", "activity change, negative = cytotoxicity": "-16.1% (inactive)"},
      {"smiles": "COC(=O)c1c(C(=O)OC)c(-c2ccccc2)n2c1CS(=O)C2", "note": "(stereo unspecified)", "activity change, negative = cytotoxicity": "6.13% (inactive)"},
      {"smiles": "CC1CN(C(=O)Nc2ccc3snnc3c2)c2ccccc21", "note": "(stereo unspecified)", "activity change, negative = cytotoxicity": "-12.4% (inactive)"},
      {"smiles": "O=C(Nc1cccc(F)c1)C1CCCN(c2cnccn2)C1", "note": "(stereo unspecified)", "activity change, negative = cytotoxicity": "-20% (inactive)"},
      {"smiles": "CC(=O)c1ccc(NC(=O)COC(=O)Cc2ccsc2)cc1", "activity change, negative = cytotoxicity": "10.6% (inactive)"},
      {"smiles": "Cn1ncc2cc3c(Nc4ccc(Cl)cc4)cccc3nc21", "activity change, negative = cytotoxicity": "-13.1% (inactive)"},
      {"smiles": "CCCOc1ccc2c3c(c(=O)oc2c1OCCC)CCC3", "activity change, negative = cytotoxicity": "18.1% (inactive)"},
      {"smiles": "C#CCSc1nnc(-c2sc(-c3ccccc3)nc2C)n1C", "activity change, negative = cytotoxicity": "-20.2% (inactive)"},
      {"smiles": "O=C(c1ccncc1)N1CC[C@@H]2[C@H]1c1cc(Br)ccc1N[C@@H]2CO", "activity change, negative = cytotoxicity": "2.88% (inactive)"},
      {"smiles": "CO[C@H]1CN(C)C(=O)c2ccc(NC(C)=O)cc2OC[C@@H](C)N(C(=O)c2ccc(F)cc2)C[C@H]1C", "activity change, negative = cytotoxicity": "21.7% [at 12 µM] (inactive)"}
    ]}
  ]
}
